# High-throughput results (PubChem BioAssay)
# Rows were chosen to be rich in hits. Some 2.7% of all compounds tested hit in one or more screens of this group.
# Nrf2 inh – Nrf2 pathway inhibition. A549 ARE-Fluc reporter, luciferase luminescence, 18-24 h. Potency, µM (doses to about 46 µM), inactives show at the highest dose activity change, negative = inhibition, hits mostly inhibitors. 360,000 tested, 2.1% active; further: potency means the concentration at half of the fitted maximal effect; on the % scale 0 is the no-effect control and ±100 the full control effect; nearly all actives have a fitted effect of over 60% in size
#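 Nrf2 function is reported as luminescence of an ARE-controlled luciferase in A549 cells. Compounds were tested at several concentrations, and a CellTiter-Fluor read on the same wells flagged cytotoxicity.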
# LDHA inh – blocks human lactate dehydrogenase A | P00338 | purified LDHA, NADH/diaphorase-resazurin fluorescence; active compounds read low | activity change, % (values are at about 110 or 230 µM) | 480,000 tested, 0.15% active | AID 1347041; in the data active means activity change below about -30%; inconclusive means mostly about -25% to -30%;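 further: plate controls were DMSO wells for no effect and wells without enzyme for full effect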
#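 Resorufin fluorescence (ex540/em590), read at 0 and 20 min after diaphorase/resazurin addition, reports the NADH left after a 5 min room-temperature reaction of 2 nM human LDH5 with 0.06 mM NADH and 0.2 mM pyruvate.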
# 12-LOX inh – inhibitors of human 12S-lipoxygenase ALOX12 | P18054 | purified 12hLO, xylenol orange hydroperoxide absorbance | Potency, µM (highest dose often 108 µM), without a hit: top-dose activity change, negative = inhibition, usual class: inhibitors | 580,000 tested, 1.1% active | AID 1671190; further: potency means the concentration at half of the fitted maximal effect; on the % scale 0 is the no-effect control and ±100 the full control effect
#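 Hydroperoxide product was detected by ferrous iron/xylenol orange as the 573 to 405 nm absorbance ratio. Arachidonic acid at 40 uM (final) was turned over for 30 min at room temperature by 150 nM human 12hLO, pH 7.0 Hepes buffer, after 15 min compound preincubation.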
# IDH1 R132H inh – human IDH1 R132H inhibition; 390,000 tested, 0.093% active; IDH1-R132H enzyme, NADPH consumption, diaphorase/resazurin fluorescence; O75874; Potency, µM (series often up to 76.6 µM), for the others: at the top dose activity change, negative = inhibition, hits mostly inhibitors; further: potency means the concentration at half of the fitted maximal effect; on the % scale 0 is the no-effect control and ±100 the full control effect; nearly all actives have a fitted effect of over 65% in size
#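 IDH1-R132H (0.5 ug/mL) preincubated 30 min with compound, then NADPH (0.016 mM) and alpha-KG (2 mM) added; 80 min at RT, pH 7.5. Remaining NADPH coupled via diaphorase/resazurin to fluorescence (540/590 nm); concentration-response curves normalized to no-enzyme control.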
# A549 tox-1 – kills or reduces viability of A549 cells in Nrf2 counter-screen; A549 ARE-Fluc cells, CellTiter-Fluor viability, 18-24 h; Potency, µM (top dose mostly 46 µM), inactives show at the highest dose activity change, negative = cytotoxicity, hits mostly inhibitors; 390,000 tested, 0.16% active; AID 504648; further: potency means the concentration at half of the fitted maximal effect; on the % scale 0 is the no-effect control and ±100 the full control effect
#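 A549 ARE-Fluc cells in 5% FBS OPTI-MEM, 5000 cells/well, rested 2 h then exposed to compounds in concentration-response for 18-24 h at 37 °C. Viability by CellTiter-Fluor fluorescence (Ex 405/Em 525) after 30 min; luciferase luminescence (BugLite, 15 min, RT) read afterwards.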
# Nrf2 activator – activators of Nrf2 (ARE) signaling; 410,000 tested, 0.31% active; AREc32 ARE-luciferase reporter (MCF7-derived line), luminescence, 24 h; Potency, µM (series often up to 46.1 µM), inactives show top-dose activation, actives largely listed as activators; AID 624171; further: potency means the concentration at half of the fitted maximal effect; % of control where 0% means no effect; nearly all actives have a fitted effect of over 65% in size
#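 Luminescent ARE reporter assay in AREc32_Fluc cells: overnight plating at 37 deg C, 24 hr compound incubation, Steady-Glo added, 30 min RT before reading.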
# FLuc enzyme inh – counter-screen for Nrf2 inhibitors: firefly luciferase enzyme inhibition; 1,400 tested, 4% active; Potency, µM (titrated, usually from 57.5 µM), for the others: at the top dose activity change, negative = inhibition, hits mostly inhibitors; purified firefly luciferase, luminescence inhibition; AID 720522; shares compounds with Nrf2 inh; further: potency means the concentration at half of the fitted maximal effect; on the % scale 0 is the no-effect control and ±100 the full control effect; nearly all actives have a fitted effect of over 65% in size
# Target sequence (P08659 whole entry, looked up): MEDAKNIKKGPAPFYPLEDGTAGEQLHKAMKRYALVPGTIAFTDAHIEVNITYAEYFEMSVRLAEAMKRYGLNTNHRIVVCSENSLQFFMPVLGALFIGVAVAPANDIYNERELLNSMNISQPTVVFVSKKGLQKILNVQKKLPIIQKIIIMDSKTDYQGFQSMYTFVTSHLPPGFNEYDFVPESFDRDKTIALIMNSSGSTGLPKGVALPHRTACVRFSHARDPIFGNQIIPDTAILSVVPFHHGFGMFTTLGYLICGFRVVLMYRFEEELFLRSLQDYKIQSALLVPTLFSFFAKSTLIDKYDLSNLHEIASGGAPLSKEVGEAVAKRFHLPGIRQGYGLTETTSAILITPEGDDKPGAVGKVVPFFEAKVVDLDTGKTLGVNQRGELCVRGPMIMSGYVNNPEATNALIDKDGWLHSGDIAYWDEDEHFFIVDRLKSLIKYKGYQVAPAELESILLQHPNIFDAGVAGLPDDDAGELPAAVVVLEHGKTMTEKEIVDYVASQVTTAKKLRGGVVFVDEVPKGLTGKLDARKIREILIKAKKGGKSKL
# A549 tox-2 – counter-screen for Nrf2 inhibitors: cytotoxicity in A549 ARE cells. shares compounds with Nrf2 inh. A549 ARE-Fluc cells, cytotoxicity counterscreen. Potency, µM (top dose mostly 46.1 µM), for inactives: top-dose activity change, negative = cytotoxicity, hits mostly inhibitors. 1,400 tested, 2% active;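 further: potency means the concentration at half of the fitted maximal effect; cells exposed to compounds for 18 to 24 hours; on the % scale 0 is the no-effect control and ±100 the full control effect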
# Nrf2 ARE inh – reduces Nrf2 ARE reporter signal in A549 cells; shares compounds with Nrf2 inh; A549 ARE-firefly luciferase reporter, luminescence; Potency, µM (titrated, usually from 46.1 µM), for the others: at the highest dose activity change, negative = inhibition, hits mostly inhibitors; 1,400 tested, 74% active; AID 720524; further: potency means the concentration at half of the fitted maximal effect; on the % scale 0 is the no-effect control and ±100 the full control effect; nearly all actives have a fitted effect of over 65% in size
# * hit, by the source's call; ? = inconclusive; nt = no result given; ! = repeats disagree. Unless noted, the call rests on the fitted dose curve; in most records, active means well fitted curve in the direction sought with a large enough effect; inconclusive means small, poorly fitted or top-dose-only effect, or another doubt; inactive means no such curve, though single readings can be large; an effect the other way counts as inactive or inconclusive.
SMILES,Nrf2 inh,LDHA inh,12-LOX inh,IDH1 R132H inh,A549 tox-1,Nrf2 activator,FLuc enzyme inh,A549 tox-2,Nrf2 ARE inh
O=C(NC(=S)NNC(=O)c1cnccn1)c1ccc(Cl)cc1,5.8µM*,3,0%,-1%,-26%,0%,-11%,-14%,5.8µM*
CCN(CC)c1nc2ccccc2s1,nt,12,?,nt,nt,nt,nt,nt,nt
CCCNCc1ccc(-c2cccc(Cl)c2)o1,nt,1,?,nt,nt,nt,nt,nt,nt
COc1ccc(C(=O)NC(=S)NNC(=O)c2cnccn2)cc1,?,-2,-11%,-5%,?,0%,?,-27%,5.8µM*
Cn1c(-c2ccccc2)c[n+]2c1-c1ccccc1C2,?,-11,-2%,-3%,7%,0%,-10%,-9%,1.6µM*
Cc1ccc(OCC(=O)Nc2ccc3c(c2)nc(CCn2ccccc2=O)n3C)cc1,nt,?,-11%,nt,nt,nt,nt,nt,nt
CSc1nc2nc3c(cc2c(=O)n1-c1ccccc1C)CCCC3,5.8µM*,1,?,9%,?,0%,1%,-22%,nt
O=c1[nH]c(=O)n(Cc2ccco2)c2c1C(C(F)(F)F)(C(F)(F)F)N=C(c1ccc(F)cc1)N2,4.1µM*,-10,1%,-2%,-29%,0%,3%,-23%,2.9µM*
O=C(COc1ccccc1)N1CCC(c2nc3ccccc3o2)CC1,nt,2,-29%,nt,nt,nt,nt,nt,nt
Cc1ccc2oc(=O)cc(CN3CCN(c4cccc(Cl)c4)CC3)c2c1,nt,-1,-2%,nt,nt,nt,nt,nt,nt
COc1ccc(C(=O)N2CCC(N3C[C@H](O)C[C@H]3C(=O)NC3CCCCC3)CC2)c(OC)c1,nt,nt,0%,nt,nt,nt,nt,nt,nt
Cc1ccccc1Cn1c(CN2CCN(c3cc(Cl)ccc3C)CC2)nc2c1c(=O)[nH]c(=O)n2C,3%,-1,0%,-16%,2%,0%,nt,nt,nt
Cc1cc(/C=C2/SC(=S)N(c3ccc([N+](=O)[O-])cc3)C2=O)c(C)n1-c1cccnc1,6.5µM*,-2,-24%,10%,?,3%,-18%,-23%,nt
COc1cc(NS(=O)(=O)c2ccc(NC(=S)NC(=O)c3ccc(F)cc3)cc2)nc(OC)n1,9%,-9,18µM*,-9%,9%,0%,nt,nt,nt
CC(C)(C)n1ncc2c(=O)n(Cc3ccc(-c4ccccc4C#N)cc3)cnc21,nt,nt,nt,nt,nt,nt,-11%,-9%,9.2µM*
O=C(Oc1c(Cl)cc(Cl)c2cccnc12)c1cccs1,?,10,?,-1%,?,7%,nt,nt,nt
C[n+]1ccccc1/C=C/c1ccc([N+](=O)[O-])cc1,3.7µM*,-4,0%,-5%,?,0%,1%,?,7.3µM*
C/C(=N\NC(=O)c1cc(-c2cccs2)nc2ccccc12)c1ccccn1,2.1µM*,-4,-10%,1%,?,5%,9.5µM*,-23%,1.8µM*
